From the supplement of paper PMC10849652
About 7,900 targets were measured; listed, in parts, are those with a hit and a random draw of the rest. About 0.6% of all pairs of compound and target were hits.

Assays:
Assay in all cases: log2 fold change, soluble protein after heating vs DMSO (PISA); higher = thermal stabilisation; K562 cells, 10 uM, 30 min; active = over 0.2 and 3.5 SD of the protein, either way, in both replicates (recomputed)
[1] = compound: C1=CC=C(C=C1)[C@H](COC2=CC3=C(C=C2)NC(=O)N3)NC(=O)C4=CC=CN(C4=O)CC5=CC(=C(C=C5)F)F
In short: (§1)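 K562 cells at 2×10^6 cells/mL were exposed to 10 μM compound for 30 min, then aliquots were heated for 3 min across 48°C-58°C, pooled, and extracted in PBS containing 0.5% NP-40 at 4°C. The supernatant after 21,000xg for 90 min was taken as soluble protein and measured by TMTpro 16plex LC-MS/MS with channel sums equalised. Thermal stability is reported relative to control samples, with values from duplicates. Fold changes are given on a log2 scale.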

[2] = compound: CC1=C2C(=CC=C1)N=C(N(C2=O)C3=CC=CC=C3C)CN4C=NC5=C(N=CN=C54)N
In short: as §1

[3] = compound: CC1=C(SC2=C1C(=N[C@H](C3=NN=C(N32)C)CC(=O)N)C4=CC=C(C=C4)Cl)C
In short: as §1

[4] = compound: Cc1sc2c(c1C)C(c1ccc(Cl)cc1)=N[C@@H](CC(=O)OC(C)(C)C)c1nnc(C)n1-2
In short: as §1

[5] = compound: c1ccc([C@@H]2C[C@H]2NC2CCNCC2)cc1
In short: as §1

Measured: log2 fold change

MSL1 (UniProt Q68DK7)
inactive: [1] 0.083 | [2] 0.17

MPHOSPH8 isoform 2 (UniProt Q99549)
UniProt Q99549, sequence (Q99549 whole entry, looked up): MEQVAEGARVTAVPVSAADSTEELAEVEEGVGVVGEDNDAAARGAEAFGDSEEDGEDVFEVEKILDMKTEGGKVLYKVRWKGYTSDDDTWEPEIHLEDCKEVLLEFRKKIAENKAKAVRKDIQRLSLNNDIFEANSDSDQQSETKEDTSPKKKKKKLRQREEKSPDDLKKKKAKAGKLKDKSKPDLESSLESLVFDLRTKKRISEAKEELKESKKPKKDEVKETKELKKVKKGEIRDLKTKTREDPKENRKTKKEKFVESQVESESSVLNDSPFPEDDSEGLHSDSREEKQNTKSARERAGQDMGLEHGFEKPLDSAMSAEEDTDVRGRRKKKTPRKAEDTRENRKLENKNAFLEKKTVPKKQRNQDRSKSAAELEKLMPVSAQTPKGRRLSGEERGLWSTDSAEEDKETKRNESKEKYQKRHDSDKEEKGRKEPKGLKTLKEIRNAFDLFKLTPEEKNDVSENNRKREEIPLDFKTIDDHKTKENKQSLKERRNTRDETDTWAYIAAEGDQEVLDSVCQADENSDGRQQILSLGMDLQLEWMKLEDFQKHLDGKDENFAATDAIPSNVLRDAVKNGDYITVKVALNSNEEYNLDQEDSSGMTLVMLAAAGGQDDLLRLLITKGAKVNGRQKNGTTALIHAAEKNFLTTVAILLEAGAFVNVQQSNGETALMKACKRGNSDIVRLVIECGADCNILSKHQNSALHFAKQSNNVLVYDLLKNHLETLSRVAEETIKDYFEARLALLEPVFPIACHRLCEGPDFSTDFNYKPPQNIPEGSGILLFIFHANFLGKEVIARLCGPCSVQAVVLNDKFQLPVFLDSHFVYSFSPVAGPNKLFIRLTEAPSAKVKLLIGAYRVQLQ
inactive: [3] -0.064 | [2] -0.009 | [4] 0.089 | [5] 0.061

NUCKS1 (UniProt Q9H1E3)
inactive: [1] 0.044 | [3] -0.053 | [2] 0.032 | [4] -0.029 | [5] -0.007

NUMBL (UniProt Q9Y6R0)
UniProt Q9Y6R0, sequence (Q9Y6R0 whole entry, looked up): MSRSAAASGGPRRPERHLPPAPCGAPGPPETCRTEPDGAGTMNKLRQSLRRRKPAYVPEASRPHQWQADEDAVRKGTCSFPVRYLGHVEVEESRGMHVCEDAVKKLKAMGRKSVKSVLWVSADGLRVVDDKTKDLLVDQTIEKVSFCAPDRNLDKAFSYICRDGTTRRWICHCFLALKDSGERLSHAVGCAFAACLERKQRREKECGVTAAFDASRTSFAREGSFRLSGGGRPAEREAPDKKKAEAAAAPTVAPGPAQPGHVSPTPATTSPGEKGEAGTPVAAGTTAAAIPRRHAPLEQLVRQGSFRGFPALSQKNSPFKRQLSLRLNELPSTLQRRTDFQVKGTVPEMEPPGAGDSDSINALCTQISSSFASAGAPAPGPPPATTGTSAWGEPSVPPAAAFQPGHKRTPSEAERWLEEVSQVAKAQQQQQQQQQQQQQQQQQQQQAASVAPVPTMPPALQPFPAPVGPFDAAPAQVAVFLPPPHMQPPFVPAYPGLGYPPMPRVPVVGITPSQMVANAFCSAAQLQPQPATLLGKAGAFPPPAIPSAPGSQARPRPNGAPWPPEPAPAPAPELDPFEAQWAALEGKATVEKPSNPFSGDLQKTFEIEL
inactive: [1] -0.058 | [3] -0.084 | [2] 0.009 | [5] -0.009

NAGPA (UniProt Q9UK23)
UniProt Q9UK23, sequence (Q9UK23 whole entry, looked up): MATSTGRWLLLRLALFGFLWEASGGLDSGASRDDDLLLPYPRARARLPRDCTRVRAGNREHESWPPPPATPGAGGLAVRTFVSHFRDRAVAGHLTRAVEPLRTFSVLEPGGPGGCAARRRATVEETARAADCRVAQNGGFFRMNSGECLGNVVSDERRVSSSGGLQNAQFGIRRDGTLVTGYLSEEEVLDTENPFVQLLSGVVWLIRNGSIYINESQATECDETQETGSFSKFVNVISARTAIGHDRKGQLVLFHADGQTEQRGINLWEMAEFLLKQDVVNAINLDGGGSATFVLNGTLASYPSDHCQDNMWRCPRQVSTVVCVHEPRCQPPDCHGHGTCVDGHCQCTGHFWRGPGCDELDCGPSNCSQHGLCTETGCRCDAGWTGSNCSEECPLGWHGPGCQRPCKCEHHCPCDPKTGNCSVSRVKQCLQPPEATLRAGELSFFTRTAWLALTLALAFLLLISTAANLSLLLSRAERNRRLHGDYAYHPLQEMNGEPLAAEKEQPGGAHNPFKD
inactive: [1] 0.179 | [3] -0.048 | [4] -0.004 | [5] 0.061

NUDT6 (UniProt P53370)
UniProt P53370, sequence (P53370 whole entry, looked up): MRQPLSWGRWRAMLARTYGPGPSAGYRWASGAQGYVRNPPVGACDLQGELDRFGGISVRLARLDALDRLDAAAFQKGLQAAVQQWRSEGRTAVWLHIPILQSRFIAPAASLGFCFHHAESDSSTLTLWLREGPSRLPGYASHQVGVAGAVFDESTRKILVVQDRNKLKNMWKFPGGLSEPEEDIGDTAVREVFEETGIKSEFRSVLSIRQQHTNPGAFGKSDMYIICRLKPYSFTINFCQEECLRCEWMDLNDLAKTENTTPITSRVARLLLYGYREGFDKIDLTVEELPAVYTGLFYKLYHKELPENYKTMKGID
inactive: [3] 0.073 | [2] 0.34 | [4] -0.023 | [5] -0.212

MON2 isoform 5 (UniProt Q7Z3U7)
inactive: [1] -0.023 | [3] 0.016 | [2] 0.109 | [4] -0.025 | [5] -0.073

MON1A (UniProt Q86VX9)
inactive: [1] 0.1 | [4] -0.071

NAP1L1 (UniProt B7Z9C2)
inactive: [1] 0.003 | [2] 0.134

NEK3 (UniProt P51956)
inactive: [3] 0.204 | [2] 0.053 | [4] -0.032 | [5] -0.094

NGLY1 (UniProt Q96IV0)
UniProt Q96IV0, sequence (Q96IV0 whole entry, looked up): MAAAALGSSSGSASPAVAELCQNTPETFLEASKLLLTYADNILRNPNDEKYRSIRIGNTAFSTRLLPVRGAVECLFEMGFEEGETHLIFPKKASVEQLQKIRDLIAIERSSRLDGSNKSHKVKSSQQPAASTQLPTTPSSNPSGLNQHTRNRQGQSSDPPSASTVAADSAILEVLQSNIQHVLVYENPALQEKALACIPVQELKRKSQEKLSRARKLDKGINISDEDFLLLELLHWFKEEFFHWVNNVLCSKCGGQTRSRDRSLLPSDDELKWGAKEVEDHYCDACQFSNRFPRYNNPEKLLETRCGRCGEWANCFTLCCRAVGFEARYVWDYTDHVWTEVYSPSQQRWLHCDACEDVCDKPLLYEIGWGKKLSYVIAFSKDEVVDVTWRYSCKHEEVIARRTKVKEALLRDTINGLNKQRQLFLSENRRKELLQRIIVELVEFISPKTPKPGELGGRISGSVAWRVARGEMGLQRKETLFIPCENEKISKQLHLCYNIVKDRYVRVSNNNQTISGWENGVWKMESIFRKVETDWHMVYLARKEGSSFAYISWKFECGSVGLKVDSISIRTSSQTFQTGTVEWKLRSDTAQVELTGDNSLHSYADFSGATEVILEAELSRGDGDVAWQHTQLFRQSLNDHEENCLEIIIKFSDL
inactive: [1] -0.084 | [3] 0.01 | [2] 0.114 | [4] 0.014 | [5] -0.046

MRM2 (UniProt Q9UI43)
UniProt Q9UI43, sequence (Q9UI43 whole entry, looked up): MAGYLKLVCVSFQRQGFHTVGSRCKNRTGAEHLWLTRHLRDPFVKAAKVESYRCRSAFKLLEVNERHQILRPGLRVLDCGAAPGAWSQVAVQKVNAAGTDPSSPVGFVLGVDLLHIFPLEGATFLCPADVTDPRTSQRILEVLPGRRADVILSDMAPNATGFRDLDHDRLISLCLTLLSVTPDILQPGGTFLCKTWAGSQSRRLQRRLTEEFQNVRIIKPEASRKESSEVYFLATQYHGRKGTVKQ
inactive: [3] 0.021 | [2] 0.071 | [4] 0 | [5] -0.052

NECTIN2 isoform 2 (UniProt Q92692)
inactive: [1] 0.179 | [2] -0.03

NDUFAF6 (UniProt Q330K2)
UniProt Q330K2, sequence (Q330K2 whole entry, looked up): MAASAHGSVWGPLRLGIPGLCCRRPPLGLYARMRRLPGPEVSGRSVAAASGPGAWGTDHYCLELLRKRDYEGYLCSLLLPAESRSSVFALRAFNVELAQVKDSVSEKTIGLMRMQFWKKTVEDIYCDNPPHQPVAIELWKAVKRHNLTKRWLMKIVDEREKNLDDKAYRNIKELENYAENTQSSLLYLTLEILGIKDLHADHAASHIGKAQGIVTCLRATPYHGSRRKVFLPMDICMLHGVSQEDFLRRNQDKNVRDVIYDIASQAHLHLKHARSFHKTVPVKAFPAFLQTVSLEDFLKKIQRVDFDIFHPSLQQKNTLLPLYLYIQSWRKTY
inactive: [1] -0.048 | [3] 0.003 | [2] -0.006 | [4] 0.063 | [5] 0.024

NARS2 (UniProt Q96I59)
UniProt Q96I59, sequence (Q96I59 whole entry, looked up): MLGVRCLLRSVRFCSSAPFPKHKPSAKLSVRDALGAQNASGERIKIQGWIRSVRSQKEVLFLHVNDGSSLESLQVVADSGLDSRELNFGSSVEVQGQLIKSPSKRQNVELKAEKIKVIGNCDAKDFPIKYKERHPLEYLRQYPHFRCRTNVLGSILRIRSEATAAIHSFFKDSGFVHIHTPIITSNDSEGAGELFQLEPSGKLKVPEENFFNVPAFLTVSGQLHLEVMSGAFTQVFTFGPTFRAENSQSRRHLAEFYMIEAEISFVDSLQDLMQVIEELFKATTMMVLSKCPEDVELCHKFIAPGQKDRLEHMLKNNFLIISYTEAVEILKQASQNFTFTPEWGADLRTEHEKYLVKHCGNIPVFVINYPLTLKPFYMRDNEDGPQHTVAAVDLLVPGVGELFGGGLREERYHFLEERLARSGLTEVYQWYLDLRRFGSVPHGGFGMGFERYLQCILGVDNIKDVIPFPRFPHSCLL
inactive: [1] 0 | [3] 0.057 | [2] 0.059 | [4] 0 | [5] -0.027

OXR1 isoform 2 (UniProt Q8N573)
UniProt Q8N573, sequence (Q8N573 whole entry, looked up): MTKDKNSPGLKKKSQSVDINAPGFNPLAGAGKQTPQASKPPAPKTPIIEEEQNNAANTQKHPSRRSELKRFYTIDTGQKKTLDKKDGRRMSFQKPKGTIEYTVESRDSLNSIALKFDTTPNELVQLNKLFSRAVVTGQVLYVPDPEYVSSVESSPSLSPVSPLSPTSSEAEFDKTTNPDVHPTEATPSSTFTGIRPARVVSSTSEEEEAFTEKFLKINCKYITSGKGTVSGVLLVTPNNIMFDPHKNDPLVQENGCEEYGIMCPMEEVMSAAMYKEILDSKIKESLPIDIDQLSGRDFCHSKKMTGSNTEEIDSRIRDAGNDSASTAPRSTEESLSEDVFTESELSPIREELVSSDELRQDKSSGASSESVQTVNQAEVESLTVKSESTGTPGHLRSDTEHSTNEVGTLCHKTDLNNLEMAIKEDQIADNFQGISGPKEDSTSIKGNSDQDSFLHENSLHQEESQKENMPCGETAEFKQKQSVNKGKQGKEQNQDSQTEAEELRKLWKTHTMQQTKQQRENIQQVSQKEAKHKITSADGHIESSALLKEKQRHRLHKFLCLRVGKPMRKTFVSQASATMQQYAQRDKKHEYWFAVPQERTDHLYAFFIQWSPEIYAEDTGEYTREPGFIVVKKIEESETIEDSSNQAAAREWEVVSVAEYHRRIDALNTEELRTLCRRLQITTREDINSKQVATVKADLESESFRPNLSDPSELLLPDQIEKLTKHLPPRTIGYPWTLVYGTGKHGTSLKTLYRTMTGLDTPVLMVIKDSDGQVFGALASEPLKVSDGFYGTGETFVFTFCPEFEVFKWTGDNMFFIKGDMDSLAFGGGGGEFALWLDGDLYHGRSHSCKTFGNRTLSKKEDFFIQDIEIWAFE
inactive: [3] 0.126 | [2] 0.025 | [4] -0.035 | [5] -0.101

NOB1 (UniProt Q9ULX3)
inactive: [1] -0.048 | [3] -0.033 | [2] 0.048 | [4] 0.067 | [5] -0.06
